# The whole screen tested about 5,700 compounds, of which about 85 (1%) were called active. Rule as the data show it: active = p53-positive nuclei above about 36% (passing the limit was not always enough); inactive = the rest. The list comes from a sample in which actives are over-represented; it also holds similar structures and randomly drawn compounds.
# Experiments:
# [1] = p53 stabilisation in HPV-positive human cells, imaging, p53-positive nuclei imaging, 24 h, 48 h (AID 1508601); settings: 24/48 h
# [2] = molecular target: Cellular tumor antigen p53 (Homo sapiens) (UniProt P04637); assay: as above; settings: 24/48 h, stronger effect = higher value
# [3] = measured here: cell number at 24 h, Library stock concentration: 10 mM
# [4] = measured here: cell number at 48 h, Library stock concentration: 10 mM
# [5] = Library stock concentration: 10 mM
# [6] = measured here: p53 positive nuclei at 24 h, Library stock concentration: 10 mM
# [7] = measured here: cell number at 24 h, concentration not given here
# [8] = measured here: cell number at 48 h, concentration not given here
# [9] = measured here: p53 positive nuclei at 24 h, concentration not given here
# [10] = measured here: cell number at 24 h, Library stock concentration: 3.33 mM
# [11] = measured here: cell number at 48 h, Library stock concentration: 3.33 mM
# [12] = Library stock concentration: 3.33 mM
# [13] = measured here: p53 positive nuclei at 24 h, Library stock concentration: 3.33 mM
# Chain of Cellular tumor antigen p53 (Homo sapiens) (P04637 whole entry, looked up): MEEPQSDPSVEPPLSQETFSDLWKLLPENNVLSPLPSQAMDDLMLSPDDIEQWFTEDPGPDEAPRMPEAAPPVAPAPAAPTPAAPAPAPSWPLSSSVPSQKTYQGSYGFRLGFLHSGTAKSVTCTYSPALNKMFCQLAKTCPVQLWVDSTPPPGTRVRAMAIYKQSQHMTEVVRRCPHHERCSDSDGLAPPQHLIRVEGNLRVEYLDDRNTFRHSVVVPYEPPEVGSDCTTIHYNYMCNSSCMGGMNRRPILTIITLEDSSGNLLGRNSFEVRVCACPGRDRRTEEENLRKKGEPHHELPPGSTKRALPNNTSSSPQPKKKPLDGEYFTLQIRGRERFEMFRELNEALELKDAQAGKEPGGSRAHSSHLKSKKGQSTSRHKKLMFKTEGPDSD
smiles,measurement,setting,value
O=C(O)c1ccccc1SC1=NS(=O)(=O)c2ccccc21,"nuclei count, normalised","[1]; measured here: cell number at 24 h, Library stock concentration: 500 nM",117%
same,"nuclei count, normalised","[1]; measured here: cell number at 24 h, Library stock concentration: 1.5 uM",119%
same,"nuclei count, normalised","[1]; measured here: cell number at 24 h, Library stock concentration: 4.6 uM",119%
same,"nuclei count, normalised","[1]; measured here: cell number at 24 h, Library stock concentration: 13.7 uM",120%
same,"nuclei count, normalised","[1]; measured here: cell number at 24 h, Library stock concentration: 41 uM",125%
same,"nuclei count, normalised","[1]; measured here: cell number at 24 h, Library stock concentration: 123 uM",126%
same,"nuclei count, normalised","[1]; measured here: cell number at 24 h, Library stock concentration: 370 uM",125%
same,"nuclei count, normalised","[1]; measured here: cell number at 24 h, Library stock concentration: 1.111 mM",119%
same,"nuclei count, normalised","[1]; measured here: cell number at 24 h, Library stock concentration: 3.333 mM",120%
same,"nuclei count, normalised",[1]; [3],112%
same,"nuclei count, normalised","[1]; measured here: cell number at 48 h, Library stock concentration: 500 nM",123%
same,"nuclei count, normalised","[1]; measured here: cell number at 48 h, Library stock concentration: 1.5 uM",121%
same,"nuclei count, normalised","[1]; measured here: cell number at 48 h, Library stock concentration: 4.6 uM",126%
same,"nuclei count, normalised","[1]; measured here: cell number at 48 h, Library stock concentration: 13.7 uM",116%
same,"nuclei count, normalised","[1]; measured here: cell number at 48 h, Library stock concentration: 41 uM",127%
same,"nuclei count, normalised","[1]; measured here: cell number at 48 h, Library stock concentration: 123 uM",121%
same,"nuclei count, normalised","[1]; measured here: cell number at 48 h, Library stock concentration: 370 uM",120%
same,"nuclei count, normalised","[1]; measured here: cell number at 48 h, Library stock concentration: 1.111 mM",117%
same,"nuclei count, normalised","[1]; measured here: cell number at 48 h, Library stock concentration: 3.333 mM",122%
same,"nuclei count, normalised",[1]; [4],111%
same,"p53-positive nuclei, normalised",[2]; Library stock concentration: 500 nM,-0.176% (inactive)
same,"p53-positive nuclei, normalised",[2]; Library stock concentration: 1.5 uM,0.0563% (inactive)
same,"p53-positive nuclei, normalised",[2]; Library stock concentration: 4.6 uM,-0.0688% (inactive)
same,"p53-positive nuclei, normalised",[2]; Library stock concentration: 13.7 uM,0.0271% (inactive)
same,"p53-positive nuclei, normalised",[2]; Library stock concentration: 41 uM,-0.248% (inactive)
same,"p53-positive nuclei, normalised",[2]; Library stock concentration: 123 uM,-0.212% (inactive)
same,"p53-positive nuclei, normalised",[2]; Library stock concentration: 370 uM,0.0436% (inactive)
same,"p53-positive nuclei, normalised",[2]; Library stock concentration: 1.111 mM,0.133% (inactive)
same,"p53-positive nuclei, normalised",[2]; Library stock concentration: 3.333 mM,-0.102% (inactive)
same,"p53-positive nuclei, normalised",[2]; [5],0.0746% (inactive)
same,"p53-positive nuclei, normalised","[2]; measured here: p53 positive nuclei at 24 h, Library stock concentration: 500 nM",-0.148%
same,"p53-positive nuclei, normalised","[2]; measured here: p53 positive nuclei at 24 h, Library stock concentration: 1.5 uM",-0.0949%
same,"p53-positive nuclei, normalised","[2]; measured here: p53 positive nuclei at 24 h, Library stock concentration: 4.6 uM",-0.0339%
same,"p53-positive nuclei, normalised","[2]; measured here: p53 positive nuclei at 24 h, Library stock concentration: 13.7 uM",-0.0316%
same,"p53-positive nuclei, normalised","[2]; measured here: p53 positive nuclei at 24 h, Library stock concentration: 41 uM",-0.148%
same,"p53-positive nuclei, normalised","[2]; measured here: p53 positive nuclei at 24 h, Library stock concentration: 123 uM",-0.148%
same,"p53-positive nuclei, normalised","[2]; measured here: p53 positive nuclei at 24 h, Library stock concentration: 370 uM",-0.0409%
same,"p53-positive nuclei, normalised","[2]; measured here: p53 positive nuclei at 24 h, Library stock concentration: 1.111 mM",-0.0917%
same,"p53-positive nuclei, normalised","[2]; measured here: p53 positive nuclei at 24 h, Library stock concentration: 3.333 mM",-0.0904%
same,"p53-positive nuclei, normalised",[2]; [6],-0.0218%
O=C(CCn1cnnn1)N1CCc2[nH]nc(-c3ccc4c(c3)OCO4)c2C1,"nuclei count, normalised",[1]; [7],107%
same,"nuclei count, normalised",[1]; [8],111%
same,"p53-positive nuclei, normalised",[2]; concentration not given here,0.266% (inactive)
same,"p53-positive nuclei, normalised",[2]; [9],0.111%
Cc1ccc([N+](=O)[O-])cc1S(=O)(=O)N(C)N=Cc1cnc2ccc(Br)cn12,"nuclei count, normalised",[1]; [10],17.7%
same,"nuclei count, normalised",[1]; [11],14.7%
same,"p53-positive nuclei, normalised",[2]; [12],14.4% (inactive)
same,"p53-positive nuclei, normalised",[2]; [13],4.1%
CCc1c2c(nc3ccc(OC(=O)N4CCC(N5CCCCC5)CC4)cc13)-c1cc3c(c(=O)n1C2)COC(=O)[C@@]3(O)CC,"nuclei count, normalised",[1]; [10],44.3%
same,"nuclei count, normalised",[1]; [11],30.6%
same,"p53-positive nuclei, normalised",[2]; [12],-0.157% (inactive)
same,"p53-positive nuclei, normalised",[2]; [13],-0.474%
Cn1cc(C2=C(c3cn(CCCN)c4ccccc34)C(=O)NC2=O)c2ccccc21,"nuclei count, normalised",[1]; [7],114%
same,"nuclei count, normalised",[1]; [8],106%
same,"p53-positive nuclei, normalised",[2]; concentration not given here,0.117% (inactive)
same,"p53-positive nuclei, normalised",[2]; [9],0.12%
Cn1cc(C2=C(c3cn(CCCSC(=N)N)c4ccccc34)C(=O)NC2=O)c2ccccc21,"nuclei count, normalised","[1]; measured here: cell number at 24 h, Library stock concentration: 80 uM",108%
same,"nuclei count, normalised","[1]; measured here: cell number at 24 h, Library stock concentration: 400 uM",104%
same,"nuclei count, normalised","[1]; measured here: cell number at 24 h, Library stock concentration: 2 mM",97.9%
same,"nuclei count, normalised",[1]; [10],68.3%
same,"nuclei count, normalised",[1]; [3],38.8%
same,"nuclei count, normalised",[1]; [7],102%
same,"nuclei count, normalised","[1]; measured here: cell number at 48 h, Library stock concentration: 80 uM",114%
same,"nuclei count, normalised","[1]; measured here: cell number at 48 h, Library stock concentration: 400 uM",111%
same,"nuclei count, normalised","[1]; measured here: cell number at 48 h, Library stock concentration: 2 mM",98.9%
same,"nuclei count, normalised",[1]; [11],63.6%
same,"nuclei count, normalised",[1]; [4],29%
same,"nuclei count, normalised",[1]; [8],104%
same,"p53-positive nuclei, normalised",[2]; Library stock concentration: 80 uM,0.143% (inactive)
same,"p53-positive nuclei, normalised",[2]; Library stock concentration: 400 uM,-0.08% (inactive)
same,"p53-positive nuclei, normalised",[2]; Library stock concentration: 2 mM,3.66% (inactive)
same,"p53-positive nuclei, normalised",[2]; [12],23.8% (inactive)
same,"p53-positive nuclei, normalised",[2]; [5],70.5% (active)
same,"p53-positive nuclei, normalised",[2]; concentration not given here,0.319% (inactive)
same,"p53-positive nuclei, normalised","[2]; measured here: p53 positive nuclei at 24 h, Library stock concentration: 80 uM",-0.111%
same,"p53-positive nuclei, normalised","[2]; measured here: p53 positive nuclei at 24 h, Library stock concentration: 400 uM",-0.0611%
same,"p53-positive nuclei, normalised","[2]; measured here: p53 positive nuclei at 24 h, Library stock concentration: 2 mM",3.9%
same,"p53-positive nuclei, normalised",[2]; [13],33.8%
same,"p53-positive nuclei, normalised",[2]; [6],47.3%
same,"p53-positive nuclei, normalised",[2]; [9],0.487%
CN(C)CCCn1cc(C2=C(c3c[nH]c4ccccc34)C(=O)NC2=O)c2ccccc21,"nuclei count, normalised",[1]; [10],108%
same,"nuclei count, normalised",[1]; [11],105%
same,"p53-positive nuclei, normalised",[2]; [12],0.0456% (inactive)
same,"p53-positive nuclei, normalised",[2]; [13],-0.293%
Cc1nsc(NC(=O)NCCC2CCCCCC2)n1,"nuclei count, normalised",[1]; [7],106%
same,"nuclei count, normalised",[1]; [8],112%
same,"p53-positive nuclei, normalised",[2]; concentration not given here,-0.14% (inactive)
same,"p53-positive nuclei, normalised",[2]; [9],-0.0933%
CC1(C)OC2C[C@H]3[C@@H]4CCC5=CC(=O)CC[C@]5(C)[C@]4(F)C(O)C[C@]3(C)[C@@]2(C(=O)CCl)O1 (some centres undefined),"nuclei count, normalised",[1]; [10],80.9%
same,"nuclei count, normalised",[1]; [11],80.1%
same,"p53-positive nuclei, normalised",[2]; [12],-0.151% (inactive)
same,"p53-positive nuclei, normalised",[2]; [13],-0.267%
O=C1O[C@H](C(O)CO)C(O)C1O (some centres undefined),"nuclei count, normalised",[1]; [10],110%
same,"nuclei count, normalised",[1]; [11],103%
same,"p53-positive nuclei, normalised",[2]; [12],-0.204% (inactive)
same,"p53-positive nuclei, normalised",[2]; [13],-0.283%
COc1ccc(F)c(F)c1C(=O)c1cnc(NC2CCN(S(C)(=O)=O)CC2)nc1N,"nuclei count, normalised",[1]; [10],43.7%
same,"nuclei count, normalised",[1]; [11],27.7%
same,"p53-positive nuclei, normalised",[2]; [12],67.1% (active)
same,"p53-positive nuclei, normalised",[2]; [13],73.8%
Cc1cc(OCCCS(C)(=O)=O)cc(C)c1-c1cccc(COc2ccc3c(c2)OCC3CC(=O)O)c1 (centres undefined),"nuclei count, normalised","[1]; measured here: cell number at 24 h, Library stock concentration: 46 uM",101%
same,"nuclei count, normalised","[1]; measured here: cell number at 24 h, Library stock concentration: 278 uM",107%
same,"nuclei count, normalised","[1]; measured here: cell number at 24 h, Library stock concentration: 1.67 mM",104%
same,"nuclei count, normalised",[1]; [10],125%
same,"nuclei count, normalised",[1]; [3],103%
same,"nuclei count, normalised","[1]; measured here: cell number at 48 h, Library stock concentration: 46 uM",105%
same,"nuclei count, normalised","[1]; measured here: cell number at 48 h, Library stock concentration: 278 uM",104%
same,"nuclei count, normalised","[1]; measured here: cell number at 48 h, Library stock concentration: 1.67 mM",104%
same,"nuclei count, normalised",[1]; [11],119%
same,"nuclei count, normalised",[1]; [4],103%
same,"p53-positive nuclei, normalised",[2]; Library stock concentration: 46 uM,-0.0206% (inactive)
same,"p53-positive nuclei, normalised",[2]; Library stock concentration: 278 uM,-0.0568% (inactive)
same,"p53-positive nuclei, normalised",[2]; Library stock concentration: 1.67 mM,-0.0557% (inactive)
same,"p53-positive nuclei, normalised",[2]; [12],-0.149% (inactive)
same,"p53-positive nuclei, normalised",[2]; [5],0.322% (inactive)
same,"p53-positive nuclei, normalised","[2]; measured here: p53 positive nuclei at 24 h, Library stock concentration: 46 uM",-0.152%
same,"p53-positive nuclei, normalised","[2]; measured here: p53 positive nuclei at 24 h, Library stock concentration: 278 uM",0.151%
same,"p53-positive nuclei, normalised","[2]; measured here: p53 positive nuclei at 24 h, Library stock concentration: 1.67 mM",-0.156%
same,"p53-positive nuclei, normalised",[2]; [13],-0.546%
same,"p53-positive nuclei, normalised",[2]; [6],-0.0299%
O=C(O)/C=C/CCCCCCCCC(=O)O,"nuclei count, normalised",[1]; [7],111%
same,"nuclei count, normalised",[1]; [8],107%
same,"p53-positive nuclei, normalised",[2]; concentration not given here,0.0752% (inactive)
same,"p53-positive nuclei, normalised",[2]; [9],0.0107%

# Source: PubChem BioAssay AID1508601 (ICCB-Longwood Screening Facility, Harvard Medical School, 2020)
